PubChem BioAssay AID1159580 (chemical genetic matrix, 2015)
The whole screen tested about 5,500 compounds, of which about 2,000 (36%) were called active. Another 18% or so got no clear call; they are omitted. Rule as the data show it: active = normalized growth mostly below about 0.91 (no sharp cut-off); inconclusive = no clear call, values can overlap the other calls; inactive = mostly above about 0.92. The list shows a part of the results.

Experiment: chemical genetic growth profiling, strain panel (AID 1159580);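 also: tested at 20 µM; growth read once vehicle control cultures reached saturation at 30 °C; 1 = growth at the plate median or of vehicle wells; lower values mean less growth of the strain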
Details: growth OD

Measured: normalized growth

COc1cc(S(C)=O)ccc1-c1nc2ncccc2[nH]1 (centres undefined)
inactive: S. cerevisiae deletion strains, locus YJR043C, strain POL32, hits give low values 1 | S. cerevisiae deletion strains, locus YJR075W, strain HOC1, hits give low values 0.983 | S. cerevisiae deletion strains, locus YKL009W, strain mrt4, hits give low values 1 | S. cerevisiae deletion strains, locus YKL068W, hits give low values 0.991 | S. cerevisiae deletion strains, locus YKL085W, strain MDH1 (second series), hits give low values 1 | S. cerevisiae deletion strains, locus YKL085W, strain MDH1, hits give low values 1 | S. cerevisiae deletion strains, locus YKL160W, strain elf1, hits give low values 0.947 | S. cerevisiae deletion strains, locus YKL190W, strain CNB1, hits give low values 0.991 | S. cerevisiae deletion strains, locus YKR001C, strain vps1, hits give low values 0.986 | S. cerevisiae deletion strains, locus YKR026C, strain gcn3, hits give low values 0.98 | S. cerevisiae deletion strains, locus YKR091W, strain srl3, hits give low values 0.959 | S. cerevisiae deletion strains, locus YLL001W, strain dnm1, hits give low values 0.919 | S. cerevisiae deletion strains, locus YLL026W, hits give low values 0.962 | S. cerevisiae deletion strains, locus YLL041C, strain sdh2, hits give low values 0.97 | S. cerevisiae deletion strains, locus YLR027C, strain aat2, hits give low values 0.98 | S. cerevisiae deletion strains, locus YLR039C, strain RIC1, hits give low values 1.03 | S. cerevisiae deletion strains, locus YLR058C, strain SHM2, hits give low values 0.993 | S. cerevisiae deletion strains, locus YLR102C, strain apc9, hits give low values 0.999 | S. cerevisiae deletion strains, locus YLR221C, strain rsa3, hits give low values 1.01 | S. cerevisiae deletion strains, locus YLR258W, strain gsy2, hits give low values 0.93 | S. cerevisiae deletion strains, locus YLR262C, strain YPT6 (second series), hits give low values 0.987 | S. cerevisiae deletion strains, locus YLR262C, strain YPT6, hits give low values 0.994 | S. cerevisiae deletion strains, locus YLR268W, strain sec22, hits give low values 0.999 | S. cerevisiae deletion strains, locus YLR320W, strain mms22, hits give low values 0.995 | S. cerevisiae deletion strains, locus YLR330W, strain CHS5, hits give low values 0.988 | S. cerevisiae deletion strains, locus YLR342W, strain FKS1 (second series), hits give low values 1 | S. cerevisiae deletion strains, locus YLR342W, strain FKS1, hits give low values 0.969 | S. cerevisiae deletion strains, locus YLR357W, strain rsc2, hits give low values 0.915 | S. cerevisiae deletion strains, locus YLR370C, strain arc18, hits give low values 0.974 | S. cerevisiae deletion strains, locus YLR371W, strain rom2, hits give low values 0.991 | S. cerevisiae deletion strains, locus YLR384C, strain iki3, hits give low values 0.961 | S. cerevisiae deletion strains, locus YLR418C, strain cdc73, hits give low values 1.04 | S. cerevisiae deletion strains, locus YML016C, strain PPZ1, hits give low values 1 | S. cerevisiae deletion strains, locus YML032C, strain rad52, hits give low values 0.989 | S. cerevisiae deletion strains, locus YML120C, strain ndi1, hits give low values 0.971 | S. cerevisiae deletion strains, locus YML124C, strain tub3, hits give low values 0.993 | S. cerevisiae deletion strains, locus YMR058W, strain fet3, hits give low values 0.982 | S. cerevisiae deletion strains, locus YMR078C, strain ctf18, hits give low values 0.989 | S. cerevisiae deletion strains, locus YMR125W, strain sto1, hits give low values 0.927 | S. cerevisiae deletion strains, locus YMR129W, hits give low values 0.979 | S. cerevisiae deletion strains, locus YMR205C, strain PFK2, hits give low values 0.93 | S. cerevisiae deletion strains, locus YMR223W, strain ubp8, hits give low values 0.998 | S. cerevisiae deletion strains, locus YMR231W, strain pep5, hits give low values 0.99 | S. cerevisiae deletion strains, locus YMR263W, strain SAP30, hits give low values 0.975 | S. cerevisiae deletion strains, locus YMR307W, strain GAS1, hits give low values 1.03 | S. cerevisiae deletion strains, locus YNL067W, strain RPL9B, hits give low values 1.01 | S. cerevisiae deletion strains, locus YNL071W, strain lat1, hits give low values 0.97 | S. cerevisiae deletion strains, locus YNL128W, strain TEP1, hits give low values 0.997 | S. cerevisiae deletion strains, locus YNL153C, strain GIM3, hits give low values 0.999 | S. cerevisiae deletion strains, locus YNL209W, strain ssb2, hits give low values 0.98 | S. cerevisiae deletion strains, locus YNL233W, strain BNI4, hits give low values 0.995 | S. cerevisiae deletion strains, locus YNL248C, strain rpa49, hits give low values 0.967 | S. cerevisiae deletion strains, locus YNL250W, strain rad50, hits give low values 0.991 | S. cerevisiae deletion strains, locus YNL271C, strain bni1, hits give low values 0.997 | S. cerevisiae deletion strains, locus YNL298W, strain CLA4, hits give low values 0.971 | S. cerevisiae deletion strains, locus YNL307C, strain MCK1, hits give low values 1 | S. cerevisiae deletion strains, locus YNL322C, strain KRE1 (second series), hits give low values 0.938 | S. cerevisiae deletion strains, locus YNL322C, strain KRE1, hits give low values 0.998 | S. cerevisiae deletion strains, locus YNR049C, strain mso1, hits give low values 0.966 | S. cerevisiae deletion strains, locus YNR052C, strain pop2, hits give low values 0.976 | S. cerevisiae deletion strains, locus YOL006C, strain TOP1, hits give low values 1.04 | S. cerevisiae deletion strains, locus YOL012C, strain htz1 1.02 | S. cerevisiae deletion strains, locus YOL147C, strain pex11, hits give low values 0.982 | S. cerevisiae deletion strains, locus YOR001W, strain rrp6, hits give low values 1.01 | S. cerevisiae deletion strains, locus YOR061W, strain CKA2, hits give low values 1.01 | S. cerevisiae deletion strains, locus YOR069W, strain VPS5, hits give low values 1 | S. cerevisiae deletion strains, locus YOR070C, strain gyp1, hits give low values 0.993 | S. cerevisiae deletion strains, locus YOR080W, strain dia2, hits give low values 0.982 | S. cerevisiae deletion strains, locus YOR083W, strain WHI5, hits give low values 0.936 | S. cerevisiae deletion strains, locus YOR106W, strain vam3, hits give low values 0.91 | S. cerevisiae deletion strains, locus YOR136W, strain idh2, hits give low values 0.986 | S. cerevisiae deletion strains, locus YOR144C, strain elg1, hits give low values 0.99 | S. cerevisiae deletion strains, locus YOR184W, strain ser1, hits give low values 0.998 | S. cerevisiae deletion strains, locus YOR265W, strain rbl2, hits give low values 0.967 | S. cerevisiae deletion strains, locus YOR270C, strain vph1, hits give low values 0.974 | S. cerevisiae deletion strains, locus YOR290C, strain snf2, hits give low values 0.951 | S. cerevisiae deletion strains, locus YOR316C, strain cot1, hits give low values 0.991 | S. cerevisiae deletion strains, locus YPL051W, strain arl3, hits give low values 0.943 | S. cerevisiae deletion strains, locus YPL055C, strain LGE1, hits give low values 0.925 | S. cerevisiae deletion strains, locus YPL078C, strain atp4, hits give low values 0.94 | S. cerevisiae deletion strains, locus YPL106C, strain sse1, hits give low values 0.947 | S. cerevisiae deletion strains, locus YPL240C, strain hsp82, hits give low values 0.985 | S. cerevisiae deletion strains, locus YPL241C, strain CIN2, hits give low values 0.992 | S. cerevisiae deletion strains, locus YPR119W, strain clb2, hits give low values 0.988 | S. cerevisiae deletion strains, locus YPR141C, strain kar3, hits give low values 0.999 | S. cerevisiae deletion strains, locus YPR163C, strain tif3, hits give low values 0.982 | S. cerevisiae deletion strains, locus YPR167C, strain met16, hits give low values 0.999 | S. cerevisiae deletion strains, strain wtn01, hits give low values 0.975 | S. cerevisiae strains, strain wild type, hits give low values 1
